PubChem BioAssay (Tox21)
Results filed as inconclusive are left out. A call without a number means that no potency is given here. The source made the active and inactive calls. Calls follow the shape of the dose curve; as a rule, active = well fitted inhibition curve with a large enough effect in the repeat runs; inconclusive = weak or mixed curves, or effect the other way; inactive = no such curve, though single readings can be large or run the other way.

These molecules were tested against Androgen receptor (Homo sapiens) (UniProt P10275) (assay: qHTS assay to identify small molecule antagonists of the androgen receptor (AR) signaling pathway using the MDA cell line (AID 743042; also: nearly all actives have a fitted effect of over 55% in size)). Conditions: MDA-kb2 AR-luc, MMTV luciferase, R1881 antagonist, 16 h; series mostly up to 70.3 µM.
Outline: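 Antagonist mode: compounds plus R1881 agonist added to MDA-kb2 AR-luc cells, incubated 16 h at 37C. Luciferase reporter luminescence quantified, with multiplexed CellTiter-Fluor readout for cell viability.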
Potency is read from the fitted curve at half-maximal effect.

Androgen receptor (Homo sapiens), sequence (P10275 whole entry, looked up): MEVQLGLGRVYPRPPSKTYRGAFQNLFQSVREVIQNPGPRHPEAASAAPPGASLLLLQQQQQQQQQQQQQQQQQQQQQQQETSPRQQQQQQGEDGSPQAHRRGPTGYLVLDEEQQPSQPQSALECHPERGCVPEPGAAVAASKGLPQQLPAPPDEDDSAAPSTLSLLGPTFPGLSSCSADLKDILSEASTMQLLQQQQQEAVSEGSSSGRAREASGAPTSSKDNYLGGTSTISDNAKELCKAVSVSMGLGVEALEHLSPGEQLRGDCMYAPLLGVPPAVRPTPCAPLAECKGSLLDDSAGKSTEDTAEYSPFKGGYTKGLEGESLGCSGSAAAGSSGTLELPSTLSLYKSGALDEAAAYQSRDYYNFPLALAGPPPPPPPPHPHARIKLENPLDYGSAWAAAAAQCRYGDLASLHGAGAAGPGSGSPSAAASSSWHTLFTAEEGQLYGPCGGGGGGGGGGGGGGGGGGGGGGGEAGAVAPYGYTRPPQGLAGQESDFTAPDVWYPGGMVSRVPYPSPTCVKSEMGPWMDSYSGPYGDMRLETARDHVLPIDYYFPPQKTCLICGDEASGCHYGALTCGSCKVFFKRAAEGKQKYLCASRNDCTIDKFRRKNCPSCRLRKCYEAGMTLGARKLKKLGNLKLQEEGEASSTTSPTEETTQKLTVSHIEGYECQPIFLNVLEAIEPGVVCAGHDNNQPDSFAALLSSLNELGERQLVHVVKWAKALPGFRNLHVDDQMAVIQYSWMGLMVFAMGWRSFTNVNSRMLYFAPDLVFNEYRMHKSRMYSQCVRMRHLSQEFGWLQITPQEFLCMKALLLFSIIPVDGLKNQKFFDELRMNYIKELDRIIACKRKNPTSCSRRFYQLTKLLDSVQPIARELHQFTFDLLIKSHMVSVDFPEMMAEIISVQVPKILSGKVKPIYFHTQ

SMILES | Potency
CCCCCCCCCCCCCCCC(=O)OC[C@@H](COP(=O)([O-])OCC[N+](C)(C)C)OC(=O)CCCCCCCCCCCCCCC | inactive
CCC(=O)O[C@H]1CC[C@H]2[C@@H]3CCc4cc(O)ccc4[C@H]3CC[C@]12C | inactive
COc1cc(/C=C/C(=O)N2CCN(CC(=O)N3CCCC3)CC2)cc(OC)c1OC | inactive
CC1=C(/C=C/C(C)=C/C=C/C(C)=C/C=C/C=C(C)/C=C/C=C(C)/C=C/C2=C(C)C[C@@H](O)CC2(C)C)C(C)(C)C[C@H](O)C1 | 29.8 µM (active)
O=C(O)CCC/C=C\C[C@@H]1[C@@H](/C=C/[C@@H](O)COc2cccc(Cl)c2)[C@H](O)C[C@@H]1O | inactive
C=C1C(=O)O[C@H]2[C@H]1CC/C(C)=C\CC[C@@]1(C)O[C@@H]21 | 6.68 µM (active)
CCCCCCCCCCCCCCCCSCC(COC)COP(=O)([O-])OCC[N+](C)(C)C (stereo unspecified) | inactive
CN(C)C(=O)CCSC(SCCC(=O)O)c1cccc(/C=C/c2ccc3ccc(Cl)cc3n2)c1 (stereo unspecified) | inactive
CCOc1ccc(N=Nc2ccc(N)cc2N)cc1 | inactive
C=CC[C@@H]1/C=C(\C)C[C@H](C)C[C@H](OC)[C@H]2O[C@@](O)(C(=O)C(=O)N3CCCC[C@H]3C(=O)O[C@H](/C(C)=C/[C@@H]3CC[C@@H](O)[C@H](OC)C3)[C@H](C)[C@@H](O)CC1=O)[C@H](C)C[C@@H]2OC | inactive
CCCC1([C@H](O)C/C=C/[C@H]2[C@H](O)CC(=O)[C@@H]2CCCCCCC(=O)OC)CCC1 | inactive
